# Experimental data from the supplement of paper PMC10338343.
# ± gives the standard deviation.
# System: MILI (PIWIL2) piRISC loaded with L1MC piRNA (26 nt)
# Test: pre-steady-state target cleavage rate (min^-1); guide: L1MC piRNA 5'p-UAACUAAAUACUAUGCAAGCUGUAGG; MIWI and MILI are mouse PIWI proteins and EfPiwi is from a freshwater sponge; tags in brackets are library labels; higher = faster piRNA-guided slicing of the target
# Details: auxiliary factor: 500 nM mouse GTSF1
# Outline: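 The pre-steady-state cleavage rate was obtained by Cleave-'n-Seq with a burst-and-steady-state fit. A transcribed, DNA-blocked target RNA library (0.1 nM) was mixed with 1 nM active affinity-purified piRISC carrying one synthetic guide, with or without 500 nM GTSF1 partner protein, in HEPES–potassium acetate buffer at 33 °C for 0–8 or 0–960 min. Uncleaved targets were sequenced and normalised to depth and to weakly complementary targets, with three trials pooled and k3 capped at 0.0001 min^-1.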
row,Sequence,pre-steady-state target cleavage rate
1,UCCUCCUACAGGAUGCAUAGUAUUUUCAAA,0.0564 ± 0.017
2,UCCUGCUACAGCUUGCUUAGUAUUUAGAAA,0.0602 ± 0.019
3,UCCUGGAUGUGCUUGCAUAGUAUGUAGUUA,0.134 ± 0.026
4,UCCUGGUACAGCUUGCAUUGUAUUUAGAAA,0.0202 ± 0.0075
5,UCCUGGAACUGCUUGCAUAGUAUUUAGAAA,0.103 ± 0.019
6,UCCUGGAACAGCUUGGAUAGUAUUAAGUUA,0.186 ± 0.033
7,UCCUGCUACAGCUUGCAUUGUAUUUAGAUA,0.106 ± 0.017
8,UCCUGCUACAGCUUGCAUAGAAUUUUGUUA,0.06 ± 0.013
9,UCCUGGUACAGCUUGCAUAGAAUUUAGUUA,0.229 ± 0.08
10,UCCUGGAACACCUAGCAUAGUAUUUAGUUA,0.229 ± 0.032
11,UCCUCCUACAGCUUGCAAUAGUAUUUAGUUA,0.0415 ± 0.01
12,UCCUCCAUCAGCUUGCAUAGUAUUUUCAAA,0.0846 ± 0.02
13,UCCUGCUACAGCUUGCAUAGUAUUUUGAAA,0.112 ± 0.029
14,UCCUGCUACAGCUUGCAUAGAAUAUAGUUA,0.0873 ± 0.021
15,UCCUGGAACAGCUUGCAUAGUAAAUAGAAA,0.0493 ± 0.016
16,UCCUGGAACAGCUUGCAUAGAAUUUAGUAA,0.0627 ± 0.014
17,UCCUCCUACAGCUUGCAUAGUAUUUAGAAA,0.18 ± 0.028
18,UCCUCCUACAGCUUGCUUAGUAUUUAGAAA,0.091 ± 0.018
19,UCCUGGAACAGCAUCCAUAGUAUUUAGUUA,0.195 ± 0.045
20,UCCUCCUACAGCUAGCAUAGUAUUUUGUUA,0.151 ± 0.019

row,Sequence,pre-steady-state target cleavage rate
1,UCCUGCUAGAGCUUGCAUAGAAUUUAGUUA,0.0404 ± 0.0063
2,UCCUGCUACACCUUGCAUAGUAUUUUCAAA,0.0765 ± 0.028
3,UCCUGGAUGAGCUUGCAUAGUAUUUACUAA,0.00674 ± 0.0044
4,UCCUCCUACAGCUUGCAAAGUAUUUAGAUA,0.0875 ± 0.015
5,UCCUCCUACAGCUUGCAUAGUUAAUAGUUA,0.0685 ± 0.022
6,UCCUGGAUGUGCUUGCAUAUUAUUUAGUUA,0.0346 ± 0.0073
7,UCCUCCUACACCUUGCAUAGUAUUUACUUA,0.128 ± 0.038
8,UCCUGCUACAGCUUGCAUAGUAUAAUGUUA,0.166 ± 0.022
9,UCCUGGUACAGCUUGCAUACUAUUUAGUAA,0.0573 ± 0.023
10,UCCUGGAUCACGAUGCAUAGUAUUUAGUAA,0.173 ± 0.016
11,UCCUCCUACAGCAUGCAUAGAAUUUAGUUA,0.176 ± 0.044
12,UCCUGCUACAGCUUGCAUAGGAUUUAGUUA,0.00856 ± 0.0037
13,UCCUCCUACAGGUUGCAUAGUAUUUAGAAA,0.12 ± 0.023
14,UCCUCCUACAGCUAGCAUAGUAUUUACAAA,0.0849 ± 0.018
15,UCCUGCUACAGCUUGCAUAGUUUAUAGUUA,0.0528 ± 0.017
16,UCCUCCUACAGCUUGCAUAGUAUUAAGAUA,0.125 ± 0.032
17,UCCUGGAACAGCUUGGAUAGUUUUUAGUUA,0.0453 ± 0.0097
18,UCCUGCUACAGCUUGCAUAGUAUUUAGGUA,0.143 ± 0.034
19,UCCUCCUACAGCUUGCAUAGUAUGUAGUUA,0.041 ± 0.015
20,UCCUGCUACAGCUUGGAUAGAAUUUAGUUA,0.0646 ± 0.014
